# Test results from PubChem BioAssay.
# The source made the active and inactive calls. Unless noted, no rule for the calls is given here.
# Columns and labels:
# [1] = tested on: Wnt5a (protein binding on small-molecule microarray); test: Wnt5a binders on small-molecule microarray, primary screen, biophysical, 635/667 nm fluorescence (AID 1142); details: 635 nm fluorescence, higher = more signal;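 also: fluorescence read at 667 nm with signal to noise per printed feature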
# [2] = cell viability in Huh7 cells, primary screen, cytotoxicity control for HCV replication inhibitor project, CellTiter-Glo luminescence, basal, 48 h (AID 1143); details: Huh7 HCV replicon, higher = more signal, called active from +8 up or from −8 down;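 also: Huh7 hepatoma cells carrying a hepatitis C replication reporter with no stimulus; test concentration not given here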
# [3] = P. aeruginosa biofilm formation inhibitors, primary screen, PAO1 strain, BacTiter-Glo luminescence, LB-PBS (AID 1144); details: 12 h, higher = more signal
# [4] = CREB reporter modulators without forskolin, primary screen, cell-based, PC12, CRE-LacZ reporter, unstimulated (AID 1145); details: no forskolin, luminescence, 4.5 h, higher = more signal, called active from +8 up or from −8 down
# [5] = CREB reporter modulators under forskolin, primary screen, cell-based, PC12, CRE-LacZ reporter, forskolin-stimulated (AID 1146); details: luminescence, 4.5 h, higher = more signal, called active from +8 up or from −8 down;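 also: PC12 cells with 6xCRE LacZ reporter stimulated by forskolin 10 µM; beta-galactosidase reporter signal reflecting CREB driven transcription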
# [6] = target: Streptavidin (Streptomyces avidinii) (UniProt P22629); test: streptavidin binders on small-molecule microarray, primary screen, artefact control for SMM compound annotation, biophysical, 635/667 nm fluorescence (AID 1147); details: streptavidin binding, higher = more signal;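 also: signal reflects streptavidin binding to arrayed compounds as a control protein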
# Chain of Streptavidin (Streptomyces avidinii) (P22629 whole entry, looked up): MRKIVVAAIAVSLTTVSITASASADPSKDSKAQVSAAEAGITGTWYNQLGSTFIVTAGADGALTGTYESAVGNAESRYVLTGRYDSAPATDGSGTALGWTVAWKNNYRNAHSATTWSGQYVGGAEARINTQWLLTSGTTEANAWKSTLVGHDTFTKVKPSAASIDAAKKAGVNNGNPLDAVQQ
# [7] = small-molecule binders of probe aInhba, primary screen, biochemical, small-molecule microarray, 635/667 nm fluorescence (AID 1148); details: higher = more signal;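 also: score merges 667nm spot fluorescence with signal-to-noise for antibody binding to printed compounds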
# [8] = target: Torsin-1A (Homo sapiens) (UniProt O14656); test: torsin A binders from cell lysate, primary screen, small-molecule microarray, wild-type, 635/667 nm (AID 1149); details: COS7 hTOR1A-WT lysate, 635 nm fluorescence, higher = more signal
# Chain of Torsin-1A (Homo sapiens) (O14656 whole entry, looked up): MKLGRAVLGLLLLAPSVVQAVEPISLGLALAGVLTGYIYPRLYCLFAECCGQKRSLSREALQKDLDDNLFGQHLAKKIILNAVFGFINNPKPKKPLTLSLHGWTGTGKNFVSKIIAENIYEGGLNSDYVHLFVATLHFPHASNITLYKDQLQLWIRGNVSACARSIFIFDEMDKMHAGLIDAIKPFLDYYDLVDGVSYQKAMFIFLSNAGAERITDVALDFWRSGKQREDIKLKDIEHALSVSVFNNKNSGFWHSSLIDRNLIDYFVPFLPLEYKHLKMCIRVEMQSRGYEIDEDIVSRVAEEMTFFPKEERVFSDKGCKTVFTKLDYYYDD
# [9] = target: Torsin-1A (Homo sapiens) (UniProt O14656); test: small-molecule binders of mutant TOR1A in lysate, primary screen, cell lysate, small-molecule microarray, COS7 lysate, 635/667 nm fluorescence (AID 1150); details: COS7 hTOR1A mutant lysate, 635 nm fluorescence, higher = more signal;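 also: score pools 667 nm emission and signal to noise measuring lysate protein binding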
# [10] = tested on: Sonic hedgehog protein (Shh); test: small-molecule binders of Shh protein, primary screen, biochemical, small-molecule microarray, 635/667 nm fluorescence (AID 1151); details: small-molecule microarray binding, 635 nm fluorescence; higher = more signal;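 also: Shh protein binding to compounds spotted on small-molecule microarray slides; score combines spot fluorescence intensity with signal-to-noise across triplicate slides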
# [11] = E. coli DRC41 culture turbidity changes, primary screen, E. coli filamentation inducer project, strain DRC41, OD650, 48 h (AID 1152);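 also: E. coli MC1000 strain DRC41 lacking acrAB efflux pump and sulA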; details: E. coli DRC41 (acrAB sulA), higher = more signal, called active from +8 up or from −8 down
# [12] = small-molecule binders of probe aLefty1, primary screen, biochemical, small-molecule microarray, 635/667 nm fluorescence (AID 1153); details: higher = more signal;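 also: score merges spot fluorescence with signal-to-noise ratio from the scanned slide images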
# [13] = PSAC antagonists in infected red cells, primary screen, cell-based, P. falciparum Indochina, OD700, 1 h (AID 1154); details: P. falciparum Indochina infected RBC osmotic lysis, higher = more signal, called active from +8 up or from −8 down
# [14] = PSAC antagonists in infected red cells, primary screen, cell-based, P. falciparum Indochina, OD700, 2 h (AID 1155);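 also: lysis reports solute entry through the parasite surface anion channel PSAC; channel blockers reduce lysis of infected cells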; details: P. falciparum Indochina infected erythrocytes, osmotic lysis OD700; higher = more signal, called active from +8 up or from −8 down
# [15] = osmotic lysis modulators in infected erythrocytes, primary screen, PSAC antagonist project, cell-based, P. falciparum Indochina, OD700, 3 h (AID 1156); details: higher = more signal, called active from +8 up or from −8 down
# [16] = PSAC antagonists in infected red cells, primary screen, cell-based, P. falciparum Indochina, OD700, 18 h (AID 1157); details: P. falciparum Indochina infected erythrocytes, osmotic lysis OD700, 18 h; higher = more signal, called active from +8 up or from −8 down
# [17] = modulators of S6 phosphorylation in cells, primary screen, cell-based, A549, cytoblot, luminescence, serum-stimulated (AID 1158); details: A549 phospho-S6 cytoblot, 5 h, higher = more signal;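 also: serum-stimulated A549 lung adenocarcinoma cells; signal is phosphorylated S6 detected by cytoblot immunostaining with HRP secondary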
# [18] = target: NADPH oxidase 2 (Homo sapiens) (UniProt P04839); test: NOX2-dependent H2O2 signal modulators, primary screen, NOX inhibitor project, cell-based, HEK293-NOX2, PMA-stimulated, Amplex Red fluorescence (AID 1159); details: 45 min, higher = more signal, called active from +8 up or from −8 down; also: test concentration not given here
# Chain of NADPH oxidase 2 (Homo sapiens) (P04839 whole entry, looked up): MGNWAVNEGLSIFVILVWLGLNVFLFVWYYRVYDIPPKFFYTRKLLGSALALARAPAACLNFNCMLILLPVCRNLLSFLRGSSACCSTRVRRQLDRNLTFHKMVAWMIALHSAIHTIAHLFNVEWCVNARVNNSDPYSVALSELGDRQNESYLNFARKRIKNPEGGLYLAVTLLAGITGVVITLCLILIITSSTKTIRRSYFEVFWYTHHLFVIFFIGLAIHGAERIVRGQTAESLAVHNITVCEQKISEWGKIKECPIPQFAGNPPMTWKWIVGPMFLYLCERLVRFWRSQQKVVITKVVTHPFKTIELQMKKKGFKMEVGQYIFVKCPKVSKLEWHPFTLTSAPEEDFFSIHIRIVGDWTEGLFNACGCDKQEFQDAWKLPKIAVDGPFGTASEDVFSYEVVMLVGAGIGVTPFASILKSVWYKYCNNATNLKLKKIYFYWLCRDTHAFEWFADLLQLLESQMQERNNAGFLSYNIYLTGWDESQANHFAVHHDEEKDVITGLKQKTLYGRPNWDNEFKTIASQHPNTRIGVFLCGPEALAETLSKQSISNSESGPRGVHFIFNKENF
# [19] = target: NADPH oxidase 4 (Homo sapiens) (UniProt Q9NPH5); test: NOX4-dependent H2O2 signal modulators, primary screen, NOX inhibitor project, cell-based, HEK293-NOX4, tetracycline-induced, Amplex Red fluorescence (AID 1160); details: 45 min, higher = more signal, called active from +8 up or from −8 down
# Chain of NADPH oxidase 4 (Homo sapiens) (Q9NPH5 whole entry, looked up): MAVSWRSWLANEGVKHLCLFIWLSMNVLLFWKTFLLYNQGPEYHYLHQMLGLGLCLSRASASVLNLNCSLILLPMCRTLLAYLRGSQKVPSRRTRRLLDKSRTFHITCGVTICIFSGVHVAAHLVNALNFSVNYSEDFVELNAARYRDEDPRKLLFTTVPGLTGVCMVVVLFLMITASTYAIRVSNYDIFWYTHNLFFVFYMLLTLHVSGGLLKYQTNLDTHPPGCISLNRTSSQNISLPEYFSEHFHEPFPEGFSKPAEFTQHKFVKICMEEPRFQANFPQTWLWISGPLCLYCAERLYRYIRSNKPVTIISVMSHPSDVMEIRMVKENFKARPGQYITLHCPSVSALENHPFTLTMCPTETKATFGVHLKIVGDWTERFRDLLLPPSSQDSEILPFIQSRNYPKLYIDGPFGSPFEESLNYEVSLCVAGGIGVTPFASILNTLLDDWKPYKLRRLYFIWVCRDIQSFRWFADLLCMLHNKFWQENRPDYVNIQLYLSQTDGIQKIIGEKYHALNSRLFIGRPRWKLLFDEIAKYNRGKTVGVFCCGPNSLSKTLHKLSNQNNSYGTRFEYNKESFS
# [20] = target: NADPH oxidase 5 (Homo sapiens) (UniProt Q96PH1); test: NOX5-dependent H2O2 signal modulators, primary screen, NOX inhibitor project, cell-based, HEK293-NOX5, Amplex Red fluorescence (AID 1161); details: HEK293-NOX5, ionomycin, 45 min, higher = more signal
# Chain of NADPH oxidase 5 (Homo sapiens) (Q96PH1 whole entry, looked up): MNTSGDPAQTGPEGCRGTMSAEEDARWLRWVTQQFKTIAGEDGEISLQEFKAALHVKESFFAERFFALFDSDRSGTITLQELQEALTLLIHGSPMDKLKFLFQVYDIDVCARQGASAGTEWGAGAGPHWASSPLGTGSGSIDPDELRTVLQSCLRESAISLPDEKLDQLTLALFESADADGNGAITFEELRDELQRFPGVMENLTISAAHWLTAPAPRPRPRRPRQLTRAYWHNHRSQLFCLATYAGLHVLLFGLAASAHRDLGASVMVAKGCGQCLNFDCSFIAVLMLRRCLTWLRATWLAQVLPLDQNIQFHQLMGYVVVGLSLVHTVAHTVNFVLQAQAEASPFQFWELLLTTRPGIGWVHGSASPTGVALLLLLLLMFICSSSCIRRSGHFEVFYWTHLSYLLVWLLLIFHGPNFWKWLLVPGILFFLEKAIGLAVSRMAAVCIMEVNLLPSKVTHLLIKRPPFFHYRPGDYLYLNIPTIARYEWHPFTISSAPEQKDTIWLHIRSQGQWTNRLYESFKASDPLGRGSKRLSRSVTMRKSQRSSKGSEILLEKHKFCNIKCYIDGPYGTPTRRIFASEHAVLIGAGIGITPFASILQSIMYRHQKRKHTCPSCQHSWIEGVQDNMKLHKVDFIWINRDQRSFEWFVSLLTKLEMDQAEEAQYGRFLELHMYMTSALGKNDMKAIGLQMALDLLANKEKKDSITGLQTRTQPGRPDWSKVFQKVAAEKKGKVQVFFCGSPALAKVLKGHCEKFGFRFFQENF
SMILES,composite z-score [1],z-score [2],z-score [3],z-score [4],z-score [5],composite z-score [6],composite z-score [7],composite z-score [8],composite z-score [9],composite z-score [10],z-score [11],composite z-score [12],z-score [13],z-score [14],z-score [15],z-score [16],z-score [17],z-score [18],z-score [19],z-score [20]
C=C(C)C1C(=C)CN([C@H](CO)c2ccccc2)C1=O (stereo not given in full),-0.231,-0.677 (inactive),-0.65 (inactive),-0.141 (inactive),0.176 (inactive),-1.12,-0.103,-1.46,-0.821,1.28,-1.08 (inactive),-0.285,0.391 (inactive),0.497 (inactive),0.711 (inactive),-0.0396 (inactive),-0.272,1.98 (inactive),0.998 (inactive),-0.846
C#CCN(Cc1ccccc1Br)C(/C=C/c1ccccc1)CO (stereo not given),-0.15,-4.79 (inactive),0.825 (inactive),5.19 (inactive),-1.04 (inactive),-0.175,-0.283,0.0428,-0.653,-0.0683,-0.585 (inactive),-0.226,12.5 (active),2.61 (inactive),-1.31 (inactive),0.696 (inactive),-0.188,0.28 (inactive),-0.157 (inactive),-2.02
COC(=O)[C@@]1(Cc2ccc(F)cc2)[C@H]2c3cc(C(=O)N(C)C)n(Cc4ccc(S(C)(=O)=O)cc4)c3C[C@H]2CN1C(=O)c1ccccc1,0.0577,-0.845 (inactive),-0.65 (inactive),0.766 (inactive),-0.428 (inactive),1.02,0.266,0.33,0.0685,-0.447,-0.367 (inactive),0.277,1.32 (inactive),0.495 (inactive),1.01 (inactive),0.739 (inactive),-0.594,0.713 (inactive),0.668 (inactive),0.274
O=C1O[C@H](c2ccccc2)[C@H](c2ccccc2)N2[C@H]1[C@@H](C(=O)Nc1nc3ccccc3s1)[C@]1(C(=O)Nc3ccc(C#CCCO)cc31)[C@H]2c1ccc(OCCO)cc1,0.767,-0.218 (inactive),-0.0404 (inactive),-0.471 (inactive),0.806 (inactive),1.1,0.532,1.15,0.637,1.05,-0.448 (inactive),1.34,3.09 (inactive),2.02 (inactive),0.97 (inactive),2 (inactive),-0.472,1.18 (inactive),0.111 (inactive),0.278
CC(=O)N1Cc2ccccc2C[C@@]2(COC(c3ccc(OCCCO)cc3)=N2)C1=O,0.36,-2.57 (inactive),-0.957 (inactive),1.82 (inactive),-1.42 (inactive),1.23,0.407,0.135,0.997,0.504,2.48 (inactive),0.611,28.1 (active),13.4 (active),2.79 (inactive),1.7 (inactive),2.28,-1 (inactive),1.74 (inactive),-1.24
O=C(NCc1ccccc1)[C@@]1(Cc2ccccc2)N=C(c2ccc(OCCCO)cc2)O[C@H]1c1ccccc1,0.209,-3.5 (inactive),-0.883 (inactive),-0.183 (inactive),-0.413 (inactive),1.15,0.161,0.924,0.918,-0.183,0.179 (inactive),0.609,13.5 (active),2.11 (inactive),1.5 (inactive),0.86 (inactive),-0.0312,-1.28 (inactive),0.98 (inactive),0.756
Cc1ccc(S[C@]2(C(=O)NC(C)C)CC(=O)N(Cc3ccccc3Cl)[C@@H]2c2ccc(CO)cc2I)cc1,-0.615,-2.03 (inactive),0.248 (inactive),-0.374 (inactive),2.53 (inactive),-0.265,-0.224,-1.85,-1.25,-0.008,-0.462 (inactive),0.0023,11.2 (active),1.44 (inactive),0.681 (inactive),0.377 (inactive),-0.487,0.769 (inactive),-1.51 (inactive),0.183
COc1cc2c(cc1OC)CN(C(=O)[C@@H]1[C@H]3C(=O)O[C@H](c4ccccc4)[C@H](c4ccccc4)N3[C@H](c3ccc(O)cc3)[C@@]13C(=O)Nc1ccc(C#CC4(O)CCCCCC4)cc13)CC2,0.382,-0.292 (inactive),-0.37 (inactive),-0.168 (inactive),-0.65 (inactive),1.06,-0.287,0.287,0.787,1.91,0.384 (inactive),-0.771,0.794 (inactive),0.657 (inactive),0.87 (inactive),0.442 (inactive),0.137,1.65 (inactive),0.744 (inactive),0.479
CC(C)C[C@@H]1NC(=O)[C@@H]2C[C@H](C(=O)NCCCCCN)[C@H](c3cccc(OCCO)c3)N2C1=O,0.794,-0.542 (inactive),-1.64 (inactive),0.0043 (inactive),0.442 (inactive),1.05,-0.0736,0.941,0.919,1.05,1.28 (inactive),0.427,3.07 (inactive),-0.74 (inactive),1.1 (inactive),-2 (inactive),0.836,1.22 (inactive),0.74 (inactive),1.43
COc1ccc(C(O)C2C=CC3C(=O)NC(=O)C3N2Nc2ccccn2)c2ccccc12 (stereo not given),0.0373,1.04 (inactive),-0.507 (inactive),-0.133 (inactive),0.214 (inactive),-0.0105,-0.0791,0.239,-0.274,0.448,-1.07 (inactive),-0.0625,0.496 (inactive),0.437 (inactive),-0.139 (inactive),0.977 (inactive),-0.841,-0.387 (inactive),-3.5 (inactive),-2.08
COc1ccc(C(=O)Nc2cccc(CN3C(=O)[C@]4(O[C@H](CCO)[C@@H]([Si](C)(C)c5ccc(OC)cc5)[C@@H]4C)c4ccccc43)c2)cc1,0.24,-8.03 (active),-0.694 (inactive),10.9 (active),-1.29 (inactive),0.388,-0.121,0.271,0.424,1.83,-0.172 (inactive),0.0698,2.54 (inactive),1.45 (inactive),0.374 (inactive),1.85 (inactive),-0.59,-6.65 (inactive),-2.74 (inactive),-3.1
C=C(CCCC)C(=O)CC[C@H](OC(=O)c1cccnc1)c1ccccc1OCCO,0.218,-2.15 (inactive),-0.0162 (inactive),2.21 (inactive),1.94 (inactive),-0.423,-0.128,1.07,0.218,0.552,0.853 (inactive),-0.012,16 (active),1.6 (inactive),0.232 (inactive),-0.674 (inactive),1.28,-1.2 (inactive),-0.324 (inactive),-2.33
COc1ccc([Si](C)(C)[C@H]2[C@H](CCO)O[C@@]3(C(=O)N(Cc4ccc(N5C(=O)COc6ccccc65)cc4)c4ccccc43)[C@@H]2C)cc1,-0.516,-6.62 (inactive),-1.32 (inactive),-0.766 (inactive),-0.706 (inactive),-0.314,-0.128,-1.06,-0.89,-0.15,-0.609 (inactive),-0.0094,5 (inactive),2.39 (inactive),-0.645 (inactive),1.41 (inactive),0.328,-0.916 (inactive),1.3 (inactive),2
C[C@]1(C(=O)NC2CC2)c2ccccc2C(=O)N(Cc2cc(C(F)(F)F)cc(C(F)(F)F)c2)[C@H]1c1ccc(CO)cc1,0.46,-1.38 (inactive),0.501 (inactive),-0.825 (inactive),-1.25 (inactive),0.0956,0.225,0.372,0.329,-0.0874,1.4 (inactive),0.0278,7.52 (inactive),1.18 (inactive),1.26 (inactive),0.599 (inactive),0.049,-1.25 (inactive),0.222 (inactive),1.06
O=C(NCC(F)(F)F)[C@@H]1c2ccccc2C(=O)N(C2CCCCC2)[C@H]1c1ccc(CO)cc1,-0.107,-1.51 (inactive),0.795 (inactive),0.299 (inactive),-0.258 (inactive),0.0656,-0.0422,0.252,-0.287,-0.376,-0.36 (inactive),-0.146,0.732 (inactive),-0.243 (inactive),0.0266 (inactive),0.18 (inactive),-0.216,0.292 (inactive),-0.755 (inactive),0.211
O=C1[C@H]2C=C(Br)[C@H](C[C@@H]2c2ccccc2)[C@@]12CO2,0.127,-0.856 (inactive),0.552 (inactive),1.58 (inactive),4.2 (inactive),0.105,0.0528,0.175,0.273,0.982,-1.47 (inactive),0.0041,1.22 (inactive),0.497 (inactive),0.637 (inactive),0.279 (inactive),-0.327,0.242 (inactive),0.141 (inactive),-0.855
COc1ccc([C@H]2OC[C@@H]3CC4(CC=CC4)C(=O)N32)cc1,0.0071,0.377 (inactive),0.25 (inactive),0.236 (inactive),0.249 (inactive),0.193,-0.159,-0.477,-0.436,1.92,-0.56 (inactive),0.0406,0.486 (inactive),0.477 (inactive),-0.51 (inactive),0.136 (inactive),-0.516,0.777 (inactive),0.674 (inactive),0.291
